The values that follow come from PubChem BioAssay (EPA / NIEHS).

Results filed as inconclusive are left out. The source made the active and inactive calls. How the source made its calls, unless noted: active means hit-call score of the fitted dose curve at least 0.9, where 1 is the maximum; inconclusive means response in the unintended direction; inactive means score below 0.9.

By AC50 is commonly meant the concentration giving half of the maximal activity seen.

One assay deals with Retinoic acid receptor RXR-alpha (Homo sapiens) (UniProt P19793). In words: OT_NURR1_NURR1RXRa_0480: Odyssey Thera (OT) 8-hour HEK293T Protein Complementation Assay for Nurr1/retinoid X receptor (RXR) (AID 2283385).
Chain of Retinoic acid receptor RXR-alpha (Homo sapiens) (P19793 whole entry, looked up): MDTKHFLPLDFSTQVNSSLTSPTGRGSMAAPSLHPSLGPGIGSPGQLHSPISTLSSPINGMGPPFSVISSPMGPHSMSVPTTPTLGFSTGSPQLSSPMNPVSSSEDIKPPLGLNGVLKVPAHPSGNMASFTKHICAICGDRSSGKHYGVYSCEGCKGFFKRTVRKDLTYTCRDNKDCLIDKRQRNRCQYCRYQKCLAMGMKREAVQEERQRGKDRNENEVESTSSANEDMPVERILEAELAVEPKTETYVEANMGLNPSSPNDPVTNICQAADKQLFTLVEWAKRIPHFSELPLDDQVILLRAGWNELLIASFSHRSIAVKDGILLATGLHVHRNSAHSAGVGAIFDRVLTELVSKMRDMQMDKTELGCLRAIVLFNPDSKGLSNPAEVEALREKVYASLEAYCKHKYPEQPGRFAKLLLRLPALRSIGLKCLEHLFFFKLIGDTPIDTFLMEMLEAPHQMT
Conditions: not given
In a few lines:
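8 h compound exposure, HEK293T; Nurr1/RXRα fragment complementation; fluorescence intensity; positive fitting direction vs DMSO baseline.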
`CCCCC[Si](OCC)(OCC)OCC`: the compound was called inactive.
On the same count and under the same terms, to `CC(C)CCCCCCCOC(=O)c1ccc(C(=O)OCCCCCCCC(C)C)c(C(=O)OCCCCCCCC(C)C)c1` belongs “inactive”; to `CCCCCOC(=O)CCC`, “inactive”.
For the compound `CC1=CC(=O)NS(=O)(=O)O1`, the result was inactive.
On the same count and under the same terms, to `CCCC1CCC(=O)O1` (stereo not given) belongs “inactive”; to `O=C(Cl)c1cccc(C(=O)Cl)c1`, “inactive”.
For the compound `CCCCCCCCCCCCCOS(=O)(=O)O`, the AC50 is 78.4 µM (active).
On to `CC(C)=CCCC(C)=CCCC(C)=CCO`, for which the result was inactive.
Still for that read-out and setting: to `C=CC[N+](C)(C)CC=C` belongs “inactive”.
Consider `CC1CC(OC(=O)c2ccccc2O)CC(C)(C)C1` (stereo not given), for which the AC50 is 92.8 µM (active).
With `O=c1cc(-c2ccccc2)oc2cc(O)cc(O)c12`, the outcome was inactive.
Still for that read-out and setting: as for `CSc1nc(NC2CC2)nc(NC(C)(C)C)n1`, the entry is “inactive”; as for `NCCCCCCN`, “inactive”.

The next assay shares this target. In words: OT_NURR1_NURR1RXRa_1440: Odyssey Thera (OT) 24-hour HEK293T Protein Complementation Assay for Nurr1/retinoid X receptor (RXR) (AID 2283386).
Conditions: not given
In a few lines: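 Interaction of Nurr1 with RXRα brings fused reporter fragments together in human HEK293T cells, restoring a functional reporter. Fluorescence intensity is measured 24 h after chemical treatment, and values are analysed in the positive direction against DMSO.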
On to `O=C(O)c1ccc(C(=O)O)cc1`, for which the result was inactive.
Consider `Cc1ccc(C(C)C)cc1O`, for which the compound was called inactive.
Still for that read-out and setting: to `CC(C)CCCCCCCOC(=O)c1ccc(C(=O)OCCCCCCCC(C)C)c(C(=O)OCCCCCCCC(C)C)c1` belongs “inactive”; to `CC1=CC(=O)NS(=O)(=O)O1`, “inactive”; to `CCCCCCCCCCC(CO)CCCCCCCC` (stereo not given), “inactive”.
Regarding `CC(C)(C#N)c1cc(Cn2cncn2)cc(C(C)(C)C#N)c1`, the result was inactive.
As for `C=CC[N+](C)(C)CC=C`, the compound was classed as inactive.
The same measure, in the same setting: to `O=c1cc(-c2ccccc2)oc2cc(O)cc(O)c12` belongs “inactive”.

The next assay deals with Peroxisome proliferator-activated receptor gamma (Homo sapiens) (UniProt P37231). In words: OT_PPARg_PPARgSRC1_0480: Odyssey Thera (OT) 8-hour Protein-Complementation Assay for Peroxisome Proliferator-activated Receptor Gamma / SRC-1 Co-activator (AID 2283387).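 Further: nuclear to cytoplasmic split Venus YFP fluorescence ratio reporting PPARg SRC-1 interaction.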
Chain of Peroxisome proliferator-activated receptor gamma (Homo sapiens) (P37231 whole entry, looked up): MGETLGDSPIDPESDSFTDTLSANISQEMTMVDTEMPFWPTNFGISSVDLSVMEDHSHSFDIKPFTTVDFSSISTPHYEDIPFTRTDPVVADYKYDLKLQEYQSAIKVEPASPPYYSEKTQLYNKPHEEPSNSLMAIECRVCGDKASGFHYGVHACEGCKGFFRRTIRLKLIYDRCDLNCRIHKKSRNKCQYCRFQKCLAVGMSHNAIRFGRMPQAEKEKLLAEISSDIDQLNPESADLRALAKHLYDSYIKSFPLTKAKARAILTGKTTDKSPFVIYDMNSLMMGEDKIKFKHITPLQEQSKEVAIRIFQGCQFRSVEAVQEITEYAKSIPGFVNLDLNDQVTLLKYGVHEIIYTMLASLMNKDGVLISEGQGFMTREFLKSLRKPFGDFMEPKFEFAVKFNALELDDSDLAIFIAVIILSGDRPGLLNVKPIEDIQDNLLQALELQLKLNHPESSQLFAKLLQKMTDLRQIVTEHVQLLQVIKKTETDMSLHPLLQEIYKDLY
Conditions: not given
In a few lines: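 Split-YFP (IFP1/IFP2) PPARg/SRC-1 reporter, HEK293T, 37 °C, 5% CO2; 8 h compound; formaldehyde fix + Draq5; high-content imaging, N/C ratio, ≥350 cells/image, positive direction vs DMSO.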
Turning to `O=C(O)c1ccc(C(=O)O)cc1`, the outcome was inactive.
On the same count and under the same terms, to `CCCCC[Si](OCC)(OCC)OCC` belongs “inactive”; to `CC(C)C[C@H]1C(=O)N2CCC[C@H]2[C@]2(O)O[C@](NC(=O)[C@@H]3C=C4c5cccc6[nH]c(Br)c(c56)C[C@H]4N(C)C3)(C(C)C)C(=O)N12`, “inactive”.
With `Cc1ccc(C(C)C)cc1O`, the compound was called inactive.
Same read-out and setting: to `CC(C)CCCCCCCOC(=O)c1ccc(C(=O)OCCCCCCCC(C)C)c(C(=O)OCCCCCCCC(C)C)c1` belongs “inactive”; to `CCCCCOC(=O)CCC`, “inactive”.
The same measure, in the same setting: to `CC1=CC(=O)NS(=O)(=O)O1` belongs “inactive”; to `CCCC1CCC(=O)O1` (stereo not given), “inactive”.
Still for that read-out and setting: as for `O=C(Cl)c1cccc(C(=O)Cl)c1`, the entry is “inactive”; as for `CCCCCCCCCCCCCOS(=O)(=O)O`, “inactive”; as for `CCCCCCCCCCC(CO)CCCCCCCC` (stereo not given), “inactive”.
On to `CC(C)(C#N)c1cc(Cn2cncn2)cc(C(C)(C)C#N)c1`, for which the outcome was inactive.
The same measure, in the same setting: to `O=C(O)Cc1cccc2ccccc12` belongs “inactive”; to `CCN(CC)CCOC(=O)c1ccc(N)cc1`, “inactive”.
On the same count and under the same terms, to `CC(C)=CCCC(C)=CCCC(C)=CCO` belongs “inactive”; to `C=CC[N+](C)(C)CC=C`, “inactive”.
Still for that read-out and setting: as for `CCCOCC(C)O` (stereo not given), the entry is “inactive”; as for `CC1CC(OC(=O)c2ccccc2O)CC(C)(C)C1` (stereo not given), “inactive”; as for `O=c1cc(-c2ccccc2)oc2cc(O)cc(O)c12`, “inactive”.
For `CSc1nc(NC2CC2)nc(NC(C)(C)C)n1`, the compound was called inactive.
Same read-out and setting: as for `NCCCCCCN`, the entry is “inactive”.

Another assay shares this target. In words: OT_PPARg_PPARgSRC1_1440: Odyssey Thera (OT) 24-hour Protein-Complementation Assay for Peroxisome Proliferator-activated Receptor Gamma/ SRC-1 Co-activator (AID 2283388).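 Further: nuclear to cytoplasmic ratio of reconstituted Venus YFP fluorescence in fixed imaged cells.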
Conditions: not given
In short, it runs like this:
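Cells carrying the PPARg/SRC-1 fragment-complementation reporter receive compound for 24 hours, are fixed and counterstained with Draq5, then imaged. Increased nuclear relative to cytoplasmic YFP fluorescence above DMSO baseline indicates binding activity.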
Take `O=C(O)c1ccc(C(=O)O)cc1`: the outcome was inactive.
Regarding `CCCCC[Si](OCC)(OCC)OCC`, the result was inactive.
Still for that read-out and setting: to `CC(C)C[C@H]1C(=O)N2CCC[C@H]2[C@]2(O)O[C@](NC(=O)[C@@H]3C=C4c5cccc6[nH]c(Br)c(c56)C[C@H]4N(C)C3)(C(C)C)C(=O)N12` belongs “inactive”; to `Cc1ccc(C(C)C)cc1O`, “inactive”.
Consider `CC(C)CCCCCCCOC(=O)c1ccc(C(=O)OCCCCCCCC(C)C)c(C(=O)OCCCCCCCC(C)C)c1`, for which the call was inactive.
Still for that read-out and setting: to `CCCCCOC(=O)CCC` belongs “inactive”.
The same measure, in the same setting: to `CC1=CC(=O)NS(=O)(=O)O1` belongs “inactive”; to `CCCC1CCC(=O)O1` (stereo not given), “inactive”; to `O=C(Cl)c1cccc(C(=O)Cl)c1`, “inactive”.
Same read-out and setting: to `CCCCCCCCCCCCCOS(=O)(=O)O` belongs “inactive”; to `CCCCCCCCCCC(CO)CCCCCCCC` (stereo not given), “inactive”.
On to `CC(C)(C#N)c1cc(Cn2cncn2)cc(C(C)(C)C#N)c1`, for which the compound was classed as inactive.
Same read-out and setting: to `O=C(O)Cc1cccc2ccccc12` belongs “inactive”; to `CCN(CC)CCOC(=O)c1ccc(N)cc1`, “inactive”; to `CC(C)=CCCC(C)=CCCC(C)=CCO`, “inactive”.
As to `C=CC[N+](C)(C)CC=C`, the compound was called inactive.
The same measure, in the same setting: to `CCCOCC(C)O` (stereo not given) belongs “inactive”; to `CC1CC(OC(=O)c2ccccc2O)CC(C)(C)C1` (stereo not given), “inactive”; to `O=c1cc(-c2ccccc2)oc2cc(O)cc(O)c12`, “inactive”.
As for `CSc1nc(NC2CC2)nc(NC(C)(C)C)n1`, the compound was classed as inactive.
The same measure, in the same setting: as for `NCCCCCCN`, the entry is “inactive”.

Read-out in the next assay: not listed separately
In words: CEETOX_H295R_11DCORT: CeeTox H295R High-throughput Steroidogenesis Assay for 11-Deoxycortisol (11DCORT) (AID 2283432; active means hit-call score of the fitted dose curve at least 0.9, where 1 is the maximum; inactive means score below 0.9;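 on AC50: 11-deoxycortisol secreted into the medium measured by LC-MS/MS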). The following applies: actives raise or lower the signal. In a few lines: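 Steroidogenesis in human H295R cells: 48 h chemical exposure after forskolin priming, 11-deoxycortisol measured by LC-MS/MS.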
For the compound `O=C(O)C[C@H](O)C[C@H](O)/C=C/c1c(C2CC2)nc2ccccc2c1-c1ccc(F)cc1`, the AC50 is 0.0625 µM (active).
For the compound `COc1cc2ncnc(Nc3cccc(Cl)c3)c2cc1OC`, the outcome was inactive.
On the same count and under the same terms, to `CC1(C)[C@H](C(=O)OCc2cccc(Oc3ccccc3)c2)[C@@H]1C=C(Cl)Cl` belongs “inactive”; to `Cc1cccc(C)c1C`, “inactive”.
The same measure, in the same setting: as for `Nc1cc([N+](=O)[O-])ccc1Cl`, the entry is “inactive”.
For the compound `C=CC(C)(C)O`, the result was inactive.
The same measure, in the same setting: as for `Nc1ccc(F)c([N+](=O)[O-])c1`, the entry is “inactive”.
For the compound `C#C[C@]1(O)CC[C@H]2[C@@H]3CCC4=Cc5oncc5C[C@]4(C)[C@H]3CC[C@@]21C`, the AC50 is 5.4 µM (active).
Turning to `O=c1cc(-c2ccccc2)oc2cc(O)cc(O)c12`, the result was inactive.
On the same count and under the same terms, to `Cc1ccc2n[nH]nc2c1` belongs “inactive”.

Read-out in a further assay: not listed separately
In words: CEETOX_H295R_OHPREG: CeeTox H295R High-throughput Steroidogenesis Assay for OH-Pregnenolone (OHPREG) (AID 2283434; active means hit-call score of the fitted dose curve at least 0.9, where 1 is the maximum; inactive means score below 0.9). The following applies: actives raise or lower the signal. In short, it runs like this:
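Human adrenal H295R cells were prestimulated 48 h with 10 uM forskolin, then exposed 48 h to chemical in 0.1% DMSO. Medium 17alpha-hydroxypregnenolone was quantified by HPLC-MS/MS after MTBE extraction; bidirectional fitting versus DMSO baseline.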
For `O=C(O)C[C@H](O)C[C@H](O)/C=C/c1c(C2CC2)nc2ccccc2c1-c1ccc(F)cc1`, the AC50 was 0.00206 µM (active).
For `COc1cc2ncnc(Nc3cccc(Cl)c3)c2cc1OC`, the compound was classed as inactive.
Same read-out and setting: as for `CC1(C)[C@H](C(=O)OCc2cccc(Oc3ccccc3)c2)[C@@H]1C=C(Cl)Cl`, the entry is “inactive”; as for `Cc1cccc(C)c1C`, “inactive”.
Same read-out and setting: to `Nc1cc([N+](=O)[O-])ccc1Cl` belongs “inactive”; to `C=CC(C)(C)O`, “inactive”; to `Nc1ccc(F)c([N+](=O)[O-])c1`, “inactive”.
For the compound `C#C[C@]1(O)CC[C@H]2[C@@H]3CCC4=Cc5oncc5C[C@]4(C)[C@H]3CC[C@@]21C`, the AC50 is 0.36 µM (active).
On the same count and under the same terms, to `CC(C)=CCCC(C)=CCCC(C)=CCO` belongs 28.1 µM (active).
As to `O=c1cc(-c2ccccc2)oc2cc(O)cc(O)c12`, the call was inactive.
As for `CSc1nc(NC2CC2)nc(NC(C)(C)C)n1`, the call was inactive.
On the same count and under the same terms, to `Cc1ccc2n[nH]nc2c1` belongs “inactive”.
